# In PubChem BioAssay (NCI):
# This is part of a sample that, as a whole, favours compounds with a hit. Of some 79,000 tested, about 15% had one in any assay. A number with no mark means an inactive call. Activity calls are given as the source filed them. No stated cut-off is given here; in the data, active means growth inhibition above about 70%; inactive means the rest.
# Legend:
# [1] = NCI Yeast Anticancer Drug Screen. Data for the rad50 strain (AID 155);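 further: 0% = growth of vehicle-only cultures of the same strain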; conditions: S. cerevisiae rad50 strain growth inhibition; at 50.0 µM; hits give high values
# Summary of the method: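 Cells are treated with compound, grown, and their growth is then scored against vehicle-only cultures of the same repair-deficient yeast strain.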
# [2] = NCI Yeast Anticancer Drug Screen. Data for the mec2-1 strain (AID 157); conditions: S. cerevisiae mec2-1 strain, at 50.0 µM, hits give high values
# Summary of the method: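 Growth inhibition is read against vehicle-treated controls after compound exposure of the mec2-1 yeast strain, which is defective in DNA damage repair or cell cycle control.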
# [3] = NCI Yeast Anticancer Drug Screen. Data for the sgs1 mgt1 strain (AID 161);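 further: 0% = growth of cultures given vehicle only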; conditions: S. cerevisiae sgs1 mgt1 strain, at 50.0 µM, hits give high values
# Summary of the method: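 Growth of a repair-deficient yeast mutant was monitored after compound treatment and expressed as inhibition relative to vehicle-treated cultures.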
# [4] = NCI Yeast Anticancer Drug Screen. Data for the cln2 rad14 strain (AID 165);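 further: 0% = growth equal to vehicle treated cultures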; conditions: S. cerevisiae cln2 rad14 strain, at 50.0 µM, hits give high values
# Summary of the method: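 Growth inhibition, relative to vehicle-treated controls, is the read-out. The test organism is a yeast strain with defined genetic alterations, cln2 rad14.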
# [5] = NCI Yeast Anticancer Drug Screen. Data for the bub3 strain (AID 167); conditions: S. cerevisiae bub3 mutant strain, at 50.0 µM, hits give high values
# Summary of the method: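 Part of a panel of yeast mutants defective in DNA damage repair or cell cycle regulation. Each strain is grown with compound, and inhibition is calculated relative to solvent-treated cultures.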
# [6] = NCI Yeast Anticancer Drug Screen. Data for the mlh1 rad18 strain (AID 175); conditions: S. cerevisiae mlh1 rad18 strain growth inhibition; at 50.0 µM; hits give high values
# Summary of the method: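 Cells of a genetically altered yeast strain, deficient in DNA damage repair, were treated with compound. Their growth was then compared with that of vehicle-treated cultures to give inhibition.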
Compound,growth inhibition [1],growth inhibition [2],growth inhibition [3],growth inhibition [4],growth inhibition [5],growth inhibition [6]
COc1ccc(OC)c(NCC(=O)Nn2cnc3ccc(S(=O)(=O)Nc4cc(OC)ccc4OC)cc3c2=O)c1,36.9%,12.7%,27.6%,20.9%,50.8%,37.1%
CC1(Br)CC2=C(CC1(C)Br)C(=O)C(c1ccccc1)=C(c1ccccc1)C2=O (stereo not given),9.25%,17.1%,39.2%,25%,12.3%,23.4%
COC(=O)NC1CC/C=C\CCC1I (stereo not given),12.8%,10%,8.1%,12.9%,22.9%,4.7%
C/C(=C/c1c(C)c([N+](=O)[O-])c(C)c(C)c1[N+](=O)[O-])C(=O)O,-3.3%,38.8%,14.7%,11.4%,30.9%,37%
COc1cc(C(=O)O)cc(OC(C)=O)c1OC,16.6%,3.9%,8.3%,8.65%,3.4%,20.7%
COc1ccc(NC(C)c2ccncc2)cc1 (stereo not given),-17.8%,-16%,-29%,-9.95%,-9.9%,-46%
COc1ccc(CNc2nc3ccccc3nc2C(=O)O)cc1OC,1.9%,18.6%,4.4%,7.25%,9%,-12.5%
COC1OC2COC(c3ccccc3)OC2C(N=[N+]=[N-])C1O (stereo not given),-0.1%,4%,-4.9%,-31.2%,-7.45%,2.2%
CC(C)(C)C1=CC(=O)C(C#N)(C(C)(C)C)C1=O (stereo not given),11.2%,-5.7%,7.15%,-36%,1.6%,6.55%
CN(C)Cc1cc(C(=O)/C=C/c2ccc(Cl)cc2Cl)cc(CN(C)C)c1O,6.4%,-12.8%,8.55%,-51.4%,8.85%,13.8%
CCC[CH2][Sn]([C]#[C][Sn]([CH2]CCC)([CH2]CCC)[CH2]CCC)([CH2]CCC)[CH2]CCC,99.6% (active),98.8% (active),99.5% (active),99.2% (active),99.3% (active),99.4% (active)
CCOC(=O)c1cc(NC(C)=O)cn1C,4.4%,8.8%,-1.15%,-11%,6.45%,16.4%
O=C1OC(c2cccc([N+](=O)[O-])c2)=N/C1=C\c1ccccc1,17.2%,12.1%,14.6%,18.4%,15.3%,24.6%
CC(C)SCCC#N,13%,-8.55%,-13.1%,-5.5%,-3.7%,-4.75%
NC(=S)NO,-1.85%,-3.8%,2.35%,22.6%,8%,-19.9%
COC(=O)C(=O)C(C#N)c1c(Cl)cccc1Cl (stereo not given),-5.6%,39.1%,0.05%,8.9%,1.65%,34.1%
Cc1c(Cl)cccc1NC(=O)C(=O)C(C(=O)c1ccccc1-c1ccccc1)C1OC(=O)c2ccccc21 (stereo not given),-31.9%,-44.5%,-14.3%,-41.8%,11.9%,-23%
O/N=C1/CCCCCC1NO (stereo not given),-23.8%,-24.1%,-22.7%,15.4%,-18.1%,-13.1%
NC(N)=N/N=C/c1oc(-c2ccc(S(=O)(=O)O)o2)c(-c2ccc(S(=O)(=O)O)o2)c1[N+](=O)[O-],-21.4%,9.6%,-22%,6.6%,-3.35%,0.95%
CC(C)Cc1ccc(C(C)CC2=CCC(CN(C)C)C2=O)cc1 (stereo not given),79.2% (active),91.5% (active),90.2% (active),84.4% (active),88.7% (active),89.3% (active)

Compound,growth inhibition [1],growth inhibition [2],growth inhibition [3],growth inhibition [4],growth inhibition [5],growth inhibition [6]
CCSc1ccc(C)cc1,28.6%,-3.15%,-20.8%,26.5%,-8.1%,12.6%
COC(=O)c1cc(-c2ccc(N)cc2)c2c(=O)n(-c3ccccc3)[nH]c2n1,26.1%,19%,30.9%,-0.65%,-1.4%,6.45%
C[C@H]1CC[C@@H](C(C)(C)O)CC2=C1CC[C@@H]2C,-0.2%,-44.4%,-13.2%,0.15%,-10.6%,-26.4%
CNC1NC(=O)c2ccccc2N1Cc1ccc(F)cc1 (stereo not given),5.7%,4.5%,-23.1%,-19.6%,-12.1%,-4.25%
Cc1[nH]c2c(O)ccc(O)c2c1C,-1.05%,-9.45%,-9.15%,-20.6%,-8%,4.9%
O=C(Nc1ccccc1)Oc1cccc(-c2ccc(-c3ccccc3)cc2)c1,29.4%,6.5%,33.7%,18.9%,49.5%,18.2%
O=C(Cc1nc2sc3c(c2c(=O)[nH]1)CCCC3)Nc1ccccc1,-3.1%,-12.3%,0.05%,5.9%,-4%,-17.6%
O=C(Nc1ccccc1Cl)c1ccc([N+](=O)[O-])cc1,11.4%,15.4%,18.6%,10.3%,11.2%,24.6%
CCc1ccc2c(c1)CCC(=O)O2,0.5%,-15.2%,-4.8%,-23.7%,-13.9%,-7.65%
C[Si](C)(CNCCN)O[Si](C)(C)CNCCN,6.3%,-18.8%,-3.3%,13.1%,5.9%,13.3%
CC1CCC(C(C)(C)O)CC1O (stereo not given),-12.9%,2.05%,0.9%,-9.05%,-16.8%,-7.55%
c1ccc(CN2COc3c(ccc4c5c(ccc34)CN(Cc3ccccc3)CO5)C2)cc1,5%,-10.4%,-37.5%,-14.1%,-19.9%,-9.15%
CNc1ncnc2c(C3OC(CO)C(O)C3O)[nH]nc12 (stereo not given),16%,10.8%,6.6%,20.8%,-0.8%,13.4%
CCC(C)C(C)(CO)CO (stereo not given),1.5%,-20.9%,-3.7%,20.4%,-14.3%,25.6%
COc1ccc2[nH]c3c(c2c1)[C@H](c1ccccc1)C[C@@H]1C(=O)N(c2ccccc2)C(=O)[C@H]31,-5.25%,-6.65%,1.75%,0.65%,-8.9%,-7.95%
O=C1C=C(Nc2ccc(S(=O)(=O)Nc3ncccn3)cc2)c2ccccc2C1=O,27.4%,41.5%,50.1%,30.8%,18.9%,44.6%
O=C(c1ccc(F)cc1)C1CC1,3.7%,-17.8%,19%,9.3%,-0.95%,2.25%
C/C(C/C(C)=N/O)=N/O,-8.6%,-5.85%,2.8%,0.45%,-2.55%,17.7%
CCCN(CCC#N)C(=S)Nc1ccc(C)c(C)c1,-13.1%,-54.7%,-3.1%,-7.5%,-41.6%,-27.9%
CN1CCC=C(COC(=O)C(C)(C)C)C1,1.8%,4.9%,-10.9%,7.45%,5.45%,18.4%
